Data from PubChem BioAssay.
Where “and” joins values, the source holds several entries; their conditions need not be identical. Equal values may be shown once. Inconclusive results are not listed. Calls of active or inactive are those of the source.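 Rule for the calls, unless noted: active = normalized viability below 100% at a tested concentration; inactive = the rest.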

What was measured:
[1] = viability loss in pontine glioma line – cell-based, SU-DIPG-XVII, MIPE5.0, CellTiter-Glo, qHTS, dose response (AID 1347060; cut-off not given, nearly all actives have AC50 up to about 26 µM;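 for AC50: cells exposed to compound for 48 hours before viability readout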); settings: CellTiter-Glo ATP luminescence
[2] = viability loss in pontine glioma line – cell-based, SU-DIPG-XIII, MIPE4.0, CellTiter-Glo, qHTS, dose response (AID 1347061; cut-off not given, nearly all actives have AC50 up to about 37 µM;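 note: cells exposed to compound for 48 hours before readout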); settings: CellTiter-Glo ATP luminescence
[3] = viability loss in pontine glioma line – cell-based, SU-DIPG-IV, MIPE4.0, CellTiter-Glo, qHTS, dose response (AID 1347063; cut-off not given, nearly all actives have AC50 up to about 30 µM;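 note: compound exposure lasted 48 hours before the viability readout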); settings: CellTiter-Glo ATP luminescence
[4] = viability loss in pontine glioma line – cell-based, SU-DIPG-XIII, MIPE5.0, CellTiter-Glo, qHTS, dose response (AID 1347064; cut-off not given, nearly all actives have AC50 up to about 23 µM;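 note: cells exposed to compound for 48 hours before the viability read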); settings: CellTiter-Glo ATP luminescence
[5] = viability loss in pontine glioma line – cell-based, SU-DIPG-XXV, MIPE5.0, CellTiter-Glo, qHTS, dose response (AID 1347065; cut-off not given, nearly all actives have AC50 up to about 26 µM;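 note: cells exposed to compound for 48 hours before ATP readout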); settings: CellTiter-Glo ATP luminescence
[6] = growth inhibition of DIPG cells – cell-based, MIPE4.0 library, CellTiter-Glo luminescence, qHTS (AID 1347066; cut-off not given, nearly all actives have AC50 up to about 30 µM;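 note: cells exposed to compound for 48 hours before readout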); settings: SU-DIPG-VI viability, CellTiter-Glo ATP luminescence
[7] = JHH-DIPG-1 glioma cell viability, MIPE5.0 library, CellTiter-Glo luminescence, qHTS (AID 1347067; cut-off not given, nearly all actives have AC50 up to about 26 µM;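 note: cells exposed to compound for 48 hours before readout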); settings: JHH-DIPG-1 glioma viability, CellTiter-Glo ATP luminescence
[8] = growth inhibition of DIPG cells – cell-based, MIPE5.0 library, qHTS (AID 1347068; cut-off not given, nearly all actives have IC50 up to about 30 µM;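 for IC50: cells exposed to compound for 48 hours before viability readout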); settings: SU-DIPG-XXV viability
[9] = viability loss with induced miR-34 in A549 – imaging, A549 dox-inducible miR-34, nuclei and caspase counts, primary screen (AID 1347080;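 active = compounds whose cell count with miR-34 switched on is under 0.7 times the count with it off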); settings: A549 miR-34 inducible, Hoechst nuclei count, 48 h
[10] = compounds altering HSF1 focus formation in cells – imaging, Selleck Cancer Library (AID 1347162; in the data active = plate-normalised HSF1 focus index below about 0.46); settings: human cells, HSF1 nuclear foci imaging, at 10 µM; SSMD: measured here: HSF1 foci SSMD mean; cell count: measured here: cell number; plate-normalised HSF1 focus index: stronger effect = lower value
[11] = MELAS cybrid and Rieske KO viability enhancers – cell-based, MELAS cybrids, Rieske KO mouse fibroblasts, CellTiter-Glo, primary screen (AID 1508586;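 active = mean z-score across replicates of 1.96 or higher in either the MELAS or the Rieske mutant cell line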;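 note: z relative to plate mean and SD of compound and empty wells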); settings: low glucose
[12] = drug combination growth inhibition, ovarian cancer – cell-based, oncology-focused library, rucaparib conditional, profiling panel (AID 1508598); settings: patient-derived ovarian cancer cells, CellTiter-Glo viability, 144 h, stronger effect = lower value
[13] = viability loss in pontine glioma line – cell-based, JHH-DIPG-1, MIPE4.0, CellTiter-Glo, qHTS, dose response (AID 1347062; cut-off not given, nearly all actives have AC50 up to about 27 µM); settings: JHH-DIPG-1 viability, CellTiter-Glo ATP luminescence
[14] = stronger effect = lower value, cell number ratio, induced over uninduced
[15] = measured here: relative caspase fold change +Dox/-Dox
[16] = measured here: total cells with miR-34 induction, stronger effect = lower value
[17] = measured here: total cells without miR-34 induction
[18] = MELAS cybrid survival, CellTiter-Glo 48 h, stronger effect = higher value
[19] = Rieske KO mouse fibroblast survival, CellTiter-Glo 72 h

Cc1cccc(-c2[nH]c(C(C)(C)C)nc2-c2ccc3nccnc3c2)n1
1.52: SSMD [10]
active: AC50 [2] 2.35 µM | AC50 [3] 20.9 µM | AC50 [4] 9.34 µM | AC50 [5] 10.5 µM | AC50 [6] 4.69 µM | AC50 [7] 5.9 µM | viability ([12]; at 0.000305 µM, OCI-P5x cells, without rucaparib) 95.1% | viability ([12]; at 0.00122 µM, OCI-P5x cells, with rucaparib 20 µM, 100% = cells with rucaparib alone) 100% | viability ([12]; at 0.00122 µM, OCI-P5x cells, without rucaparib) 98.3% | viability ([12]; at 0.00488 µM, OCI-P5x cells, with rucaparib 20 µM, 100% = cells with rucaparib alone) 99.5% | viability ([12]; at 0.00488 µM, OCI-P5x cells, without rucaparib) 98.9% | viability ([12]; at 0.0195 µM, OCI-P5x cells, without rucaparib) 95% | viability ([12]; at 0.0781 µM, OCI-P5x cells, without rucaparib) 97.3% | viability ([12]; at 1.25 µM, OCI-P5x cells, without rucaparib) 98.6% | viability ([12]; at 5 µM, OCI-P5x cells, without rucaparib) 90.7%
4120 and 3500: cell count [9, 16]
inactive: outcome [1] | outcome [8] | fold change [9, 14] 1.02 and 0.895 | plate-normalised HSF1 focus index [10] 1.09 | z-score [11, 18] -0.318 | viability ([12]; at 0.000305 µM, OCI-C5x cells, with rucaparib 10 µM, 100% = cells with rucaparib alone) 121% | viability ([12]; at 0.000305 µM, OCI-C5x cells, without rucaparib) 111% | viability ([12]; at 0.000305 µM, OCI-P5x cells, with rucaparib 20 µM, 100% = cells with rucaparib alone) 101% | viability ([12]; at 0.00122 µM, OCI-C5x cells, with rucaparib 10 µM, 100% = cells with rucaparib alone) 106% | viability ([12]; at 0.00122 µM, OCI-C5x cells, without rucaparib) 112% | viability ([12]; at 0.00488 µM, OCI-C5x cells, with rucaparib 10 µM, 100% = cells with rucaparib alone) 120% | viability ([12]; at 0.00488 µM, OCI-C5x cells, without rucaparib) 113% | viability ([12]; at 0.0195 µM, OCI-C5x cells, with rucaparib 10 µM, 100% = cells with rucaparib alone) 119% | viability ([12]; at 0.0195 µM, OCI-C5x cells, without rucaparib) 116% | viability ([12]; at 0.0195 µM, OCI-P5x cells, with rucaparib 20 µM, 100% = cells with rucaparib alone) 103% | viability ([12]; at 0.0781 µM, OCI-C5x cells, with rucaparib 10 µM, 100% = cells with rucaparib alone) 121% | viability ([12]; at 0.0781 µM, OCI-C5x cells, without rucaparib) 111% | viability ([12]; at 0.0781 µM, OCI-P5x cells, with rucaparib 20 µM, 100% = cells with rucaparib alone) 101% | viability ([12]; at 0.313 µM, OCI-C5x cells, with rucaparib 10 µM, 100% = cells with rucaparib alone) 119% | viability ([12]; at 0.313 µM, OCI-C5x cells, without rucaparib) 111% | viability ([12]; at 0.313 µM, OCI-P5x cells, with rucaparib 20 µM, 100% = cells with rucaparib alone) 112% | viability ([12]; at 0.313 µM, OCI-P5x cells, without rucaparib) 102% | viability ([12]; at 1.25 µM, OCI-C5x cells, with rucaparib 10 µM, 100% = cells with rucaparib alone) 124% | viability ([12]; at 1.25 µM, OCI-C5x cells, without rucaparib) 117% | viability ([12]; at 1.25 µM, OCI-P5x cells, with rucaparib 20 µM, 100% = cells with rucaparib alone) 121% | viability ([12]; at 5 µM, OCI-C5x cells, with rucaparib 10 µM, 100% = cells with rucaparib alone) 139% | viability ([12]; at 5 µM, OCI-C5x cells, without rucaparib) 142% | viability ([12]; at 5 µM, OCI-P5x cells, with rucaparib 20 µM, 100% = cells with rucaparib alone) 120%
7730: cell count [10]
-0.927: z-score [11, 19]
4050 and 3910: cell count [9, 17]
0.491 and 0.704: fold change [9, 15]

O=C1CCCC2=C1C(c1[nH]ncc1Cl)N=C(Nc1nc3ccccc3o1)N2 (stereo unspecified)
inactive: outcome [1] | outcome [2] | outcome [13] | outcome [6] | outcome [7] | outcome [8]

Cc1cccc(-c2[nH]c(C(C)(C)C)nc2-c2ccc3c(c2)OCO3)n1
0.464: fold change [9, 15]
inactive: fold change [9, 14] 0.974 | z-score [11, 18] -0.251
-1.59: z-score [11, 19]
3490: cell count [9, 16]
3590: cell count [9, 17]
active: AC50 [1] 3.72 µM | AC50 [2] 0.526 µM | AC50 [3] 6.62 µM | AC50 [4] 2.63 µM | AC50 [5] 2.95 µM | AC50 [7] 1.18 µM | IC50 [8] 3.72 µM

COc1cccc(OC)c1-c1cc(C(=O)NC2(C(=O)O)C3CC4CC(C3)CC2C4)nn1-c1ccnc2cc(Cl)ccc12 (stereo unspecified)
active: AC50 [1] 14.8 µM | AC50 [5] 18.6 µM
inactive: outcome [2] | outcome [13] | outcome [6] | outcome [8]

C[C@]12CCC3=C4CCC(=O)C=C4CC[C@H]3[C@@H]1CC[C@@]2(O)CC#N
inactive: outcome [1] | outcome [2] | outcome [13] | outcome [5] | outcome [6] | outcome [7]

Cc1nc(NC(=O)N2CCC[C@H]2C(N)=O)sc1-c1ccnc(C(C)(C)C(F)(F)F)c1
active: AC50 [1] 5.9 µM | AC50 [2] 1.87 µM | AC50 [3] 1.05 µM | AC50 [4] 4.68 µM | AC50 [5] 3.32 µM | AC50 [6] 1.66 µM
